Experiment [1] is described as follows: ATG_CMV_CIS: Attagene CIS-FACTORIAL HepG2 Assay for human CMV (Internal Marker) (AID 2282928).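 Note: endpoint acts as a background internal control marker rather than a target.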 Particulars: HepG2 CMV promoter reporter, transcription factor profiling; actives raise or lower the signal. An outline of the steps:
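24 h chemical treatment, HepG2 with transient multi-reporter transfection; RNA → oligo(dT) RT → PCR → 6-FAM extension → HpaI digest → CE fluorescence. Bidirectional fit, DMSO negative control.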

Experiment [2] is described as follows: ATG_ISRE_CIS: Attagene CIS-FACTORIAL HepG2 Assay for human Interferon Regulatory Factor 1 (IRF1) binding to an Interferon-Stimulated Response Element (ISRE) (AID 2282948). The following applies: HepG2 ISRE cis-reporter (Attagene), mRNA transcription readout; actives raise or lower the signal. An outline of the steps: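 Multiplexed mRNA reporter readout in human liver HepG2 cells: cis-element-driven reporters transfected, compound added for 24 h, transcripts amplified, fluorescently labelled and sized by capillary electrophoresis; curve fitting bidirectional against DMSO.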

The nature of experiment [3]: ATG_M_32_CIS: Attagene CIS-FACTORIAL HepG2 Assay for M32 Transcription Factor (Internal Marker) (AID 2282949).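 Note: background control marker of the multiplexed CIS panel rather than a real target.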 The following applies: HepG2 Attagene cis-factorial M32 reporter, mRNA; actives raise or lower the signal. In a few lines:
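HepG2 human liver cells transiently transfected with cis-promoter-driven multiple reporter transcription units, dosed 24 h. Reporter mRNA quantified by RT-PCR, FAM-labelled primer extension, HpaI digest and capillary electrophoresis; bidirectional fit versus DMSO baseline.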

For experiment [4], the target named is Hepatocyte nuclear factor 6 (Homo sapiens) (UniProt Q9UBC0). Briefly: ATG_HNF6_CIS: Attagene CIS-FACTORIAL HepG2 Assay for human Hepatocyte Nuclear Factor 6 (HNF6) (AID 2282952). Particulars: HepG2 Attagene cis-factorial HNF6 reporter transcription; actives raise or lower the signal. In a few lines: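 Endogenous factor activity read in transiently transfected HepG2 via promoter-regulated reporter transcripts. RNA harvested 24 h post-dosing, reverse-transcribed, PCR-amplified, FAM-labelled, HpaI-digested and resolved by capillary electrophoresis; fitted in both directions against DMSO.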
Hepatocyte nuclear factor 6 (Homo sapiens), sequence (Q9UBC0 whole entry, looked up): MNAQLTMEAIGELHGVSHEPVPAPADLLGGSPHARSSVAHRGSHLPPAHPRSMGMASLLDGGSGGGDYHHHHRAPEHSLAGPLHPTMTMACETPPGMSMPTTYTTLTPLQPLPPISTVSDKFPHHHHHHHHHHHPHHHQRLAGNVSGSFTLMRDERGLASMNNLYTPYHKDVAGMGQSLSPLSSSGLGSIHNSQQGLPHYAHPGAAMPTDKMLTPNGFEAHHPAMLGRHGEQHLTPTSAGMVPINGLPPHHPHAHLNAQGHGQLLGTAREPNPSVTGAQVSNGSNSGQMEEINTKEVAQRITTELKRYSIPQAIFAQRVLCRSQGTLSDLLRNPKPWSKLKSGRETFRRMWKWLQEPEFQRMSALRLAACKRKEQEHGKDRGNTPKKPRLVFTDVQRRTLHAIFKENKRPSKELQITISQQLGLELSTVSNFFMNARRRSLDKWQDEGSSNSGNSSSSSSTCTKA

Experiment [5] addresses Heat shock factor protein 1 (Homo sapiens) (UniProt Q00613). Briefly: ATG_HSE_CIS: Attagene CIS-FACTORIAL HepG2 Assay for human Heat Shock Transcription Factor 1 (HSE) (AID 2282953). The following applies: HepG2 HSE cis-reporter, Attagene RNA transcription; actives raise or lower the signal. In a few lines:
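Read-out: fluorescence of reporter-specific RT-PCR fragments separated by capillary electrophoresis. HepG2 carrying transfected cis-element reporter units; 24 h dosing; activity fitted in both directions relative to DMSO baseline.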

Experiment [6] can be described thus: ATG_RORE_CIS: Attagene CIS-FACTORIAL HepG2 Assay for human RAR-related Orphan Receptor Element (RORE) (AID 2282959). Particulars: HepG2 Attagene cis-factorial RORE reporter, mRNA; actives raise or lower the signal. An outline of the steps: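 Fluorescence intensity of reporter-specific cDNA fragments, separated by capillary electrophoresis, gives the signal. Source: HepG2 liver cells transiently transfected with cis-element reporters and exposed 24 h; DMSO-normalized bidirectional fit.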

Experiment [7] deals with Signal transducer and activator of transcription 3 (Homo sapiens) (UniProt P40763). Briefly: ATG_STAT3_CIS: Attagene CIS-FACTORIAL HepG2 Assay for human Signal Transducer and Activator of Transcription 3 (STAT3) (AID 2282963). Particulars: HepG2, Attagene cis-factorial STAT3 reporter transcription; actives raise or lower the signal. In a few lines:
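HepG2, MRTU-transfected, 24 h dosing. RNA → RT → PCR → FAM label → HpaI → CE. Bidirectional fit vs DMSO.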

The nature of experiment [8]: ATG_TA_CIS: Attagene CIS-FACTORIAL HepG2 Assay for human TA Basal Promoter (AID 2282964). The following applies: HepG2 Attagene CIS-factorial TA basal promoter reporter; actives raise or lower the signal. In a few lines:
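Transfected HepG2, 24 h compound exposure; RNA → RT-PCR → FAM primer extension → HpaI cut → CE fluorescence. Gain/loss-of-signal fitted against DMSO negative control. Background-control readout.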

The nature of experiment [9]: ATG_TCF_b_cat_CIS: Attagene CIS-FACTORIAL HepG2 Assay for human T-Cell-Factor with beta-catenin (TCF/b-cat) (AID 2282965). The following applies: HepG2 TCF/beta-catenin cis-reporter transcription, actives raise or lower the signal. An outline of the steps: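 HepG2 cells transiently transfected with multiple cis-promoter-regulated reporter transcription units, so endogenous transcription factor activity is measured. Reporter mRNA read 24 hours after dosing by RT-PCR, fluorescent labelling and capillary electrophoresis; bidirectional fitting against DMSO.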

Experiment [10] is described as follows: ATG_TAL_CIS: Attagene CIS-FACTORIAL HepG2 Assay for human TAL Basal Promoter (AID 2282966).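 Note: background control endpoint measuring basal TAL promoter reporter mRNA not a specific factor.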 The following applies: HepG2 Attagene cis-factorial TAL promoter reporter; actives raise or lower the signal. In a few lines: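 Background-control endpoint: basal TAL promoter reporter transcripts in transiently transfected HepG2, measured 24 h after dosing. Read-out by RT-PCR with fluorescent primer extension and capillary electrophoresis; gain or loss of signal fitted relative to DMSO.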

Experiment [11] in a line: ATG_TGFb_CIS: Attagene CIS-FACTORIAL HepG2 Assay for human Transforming Growth Factor (TGF) (AID 2282967). Particulars: HepG2 Attagene CIS TGFb reporter, mRNA transcription; actives raise or lower the signal. In a few lines:
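Readout: fluorescently labeled reporter cDNA fragments resolved by capillary electrophoresis after RT-PCR. Transfected HepG2 cells dosed for 24 h; endogenous TF activity at TGFB1-linked cis element; gain or loss fitted relative to DMSO.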

A short description of experiment [12]: ATG_VDRE_CIS: Attagene CIS-FACTORIAL HepG2 Assay for human Vitamin D Receptor Element (VDRE) (AID 2282968). The following applies: HepG2 VDRE cis-reporter transcription, actives raise or lower the signal. An outline of the steps: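 Steps: transfect HepG2 with multiple reporter transcription units; dose chemicals 24 h; isolate RNA; RT-PCR; label with 6-FAM primer extension; HpaI digest; capillary electrophoresis. Curves fitted both directions against DMSO.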

Experiment [13] addresses X-box-binding protein 1 (Homo sapiens) (UniProt P17861). Briefly: ATG_Xbp1_CIS: Attagene CIS-FACTORIAL HepG2 Assay for human X-box Binding Protein 1 (XBP1) (AID 2282972). The following applies: HepG2 XBP1 cis-element reporter, Attagene multiplex; actives raise or lower the signal. An outline of the steps: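 Multiplexed cis-reporter readout in transfected HepG2 liver cells. Exposure lasted 24 hours. Activity in either direction was fitted against DMSO as negative control and baseline.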

In experiment [14] the target is Transcriptional activator Myb (Homo sapiens) (UniProt P10242). Briefly: ATG_Myb_CIS: Attagene CIS-FACTORIAL HepG2 Assay for human Myeloblastosis (Myb) Proto-Oncogene Transcription Factor (AID 2282986). The following applies: HepG2 Attagene CIS-FACTORIAL Myb reporter transcription; actives raise or lower the signal. In a few lines:
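Fluorescence signals from capillary electrophoresis of RT-PCR-amplified reporter cDNA give the read-out. Cells: HepG2 transfected with multiple cis-regulated reporter units. Exposure lasts 24 hours; DMSO defines baseline for gain or loss of signal.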

Experiment [15] concerns the target Nuclear respiratory factor 1 (Homo sapiens) (UniProt Q16656). Briefly: ATG_NRF1_CIS: Attagene CIS-FACTORIAL HepG2 Assay for human Nuclear Respiratory Factor 1 (NRF1) Orphan Gene (AID 2282987). Particulars: HepG2 NRF1 cis-element reporter, Attagene multiplex; actives raise or lower the signal. An outline of the steps: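 Transcriptional reporter readout, one component of a 52-endpoint multiplexed HepG2 panel. Exposure 24 h; mRNA detected via RT-PCR and fluorescent capillary electrophoresis; fitting in both directions against DMSO.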

Experiment [16] addresses Myc proto-oncogene protein (Homo sapiens) (UniProt P01106). Briefly: ATG_Myc_CIS: Attagene CIS-FACTORIAL HepG2 Assay for human Myelocytomatosis (Myc) Proto-Oncogene Transcription Factor (AID 2282990). Particulars: HepG2, Attagene cis-reporter transcription factor activity; actives raise or lower the signal. In a few lines:
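HepG2 cells transiently transfected with multiple cis-promoter-driven reporter transcription units, so endogenous TF activity is read. After 24 h compound exposure, reporter mRNA was quantified by RT-PCR, 6-FAM labelling, HpaI digestion and capillary electrophoresis; bidirectional fit versus DMSO.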

The nature of experiment [17]: ATG_NF_kB_CIS: Attagene CIS-FACTORIAL HepG2 Assay for human Nuclear Factor Kappa B (NF-kB) (AID 2282991). The following applies: HepG2 Attagene cis-factorial NF-kB reporter mRNA; actives raise or lower the signal. In a few lines:
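HepG2, transient multi-reporter transfection, cis promoter elements (endogenous TFs). 24 h exposure. Total RNA → RT → PCR → 6-FAM label → HpaI → CE. Gain/loss vs DMSO.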

Experiment [18] in a line: ATG_NRF2_ARE_CIS: Attagene CIS-FACTORIAL HepG2 Assay for human Nuclear Factor Erythroid 2 Related Factor 2 (NFR2) response to Antioxidant Response Elements (ARE) (AID 2282992).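 For AC50: reporter mRNA level measured by RT-PCR and capillary electrophoresis fluorescence.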 The following applies: HepG2 Attagene ARE/NRF2 reporter, transcription factor activity; actives raise or lower the signal. In a few lines:
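Endogenous transcription factor activity in human liver HepG2 cells is tracked via a cis-element-driven reporter within a multiplexed set. mRNA induction is read by RT-PCR and capillary electrophoresis after 24 h, with DMSO as baseline.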

Experiment [19] is described as follows: ATG_Oct_MLP_CIS: Attagene CIS-FACTORIAL HepG2 Assay for human Octamer-Binding Transcription Factor (Oct) (AID 2282993). The following applies: HepG2 Attagene cis-factorial Oct reporter, mRNA; actives raise or lower the signal. In a few lines: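 Read-out: reporter mRNA via RT-PCR plus capillary electrophoresis of 6-FAM-labelled fragments. Transiently transfected HepG2, 24 h exposure, endogenous TF activity on cis elements. Gain or loss of signal fitted relative to DMSO.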

In experiment [20] the target is Cellular tumor antigen p53 (Homo sapiens) (UniProt P04637). Briefly: ATG_p53_CIS: Attagene CIS-FACTORIAL HepG2 Assay for human p53 Transcription Factor (AID 2282994). The following applies: HepG2 p53 cis-element reporter, Attagene mRNA; actives raise or lower the signal. An outline of the steps: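 Steps: transfect HepG2 with multiplexed cis reporter constructs; dose chemicals 24 h; extract RNA, reverse-transcribe, PCR-amplify reporter sequences; FAM-label, HpaI-digest, resolve fragments by CE. Activity fitted both directions relative to DMSO.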
Cellular tumor antigen p53 (Homo sapiens), sequence (P04637 whole entry, looked up, the tested form may be a part): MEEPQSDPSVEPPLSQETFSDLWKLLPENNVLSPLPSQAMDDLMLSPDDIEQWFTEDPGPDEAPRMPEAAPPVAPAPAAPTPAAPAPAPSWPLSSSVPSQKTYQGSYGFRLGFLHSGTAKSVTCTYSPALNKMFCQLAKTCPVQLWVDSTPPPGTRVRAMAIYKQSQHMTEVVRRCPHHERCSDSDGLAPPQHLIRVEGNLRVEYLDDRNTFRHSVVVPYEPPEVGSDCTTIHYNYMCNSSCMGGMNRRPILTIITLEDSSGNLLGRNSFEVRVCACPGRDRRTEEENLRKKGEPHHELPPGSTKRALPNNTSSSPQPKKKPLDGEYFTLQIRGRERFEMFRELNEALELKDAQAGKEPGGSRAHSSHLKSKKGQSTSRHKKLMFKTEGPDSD

Structures are written as SMILES. Active and inactive are the calls of the source. Rule for the calls: active = hit-call score of the fitted dose curve at least 0.9, where 1 is the maximum; inactive = score below 0.9.

Transcriptional activator Myb (Homo sapiens), sequence (P10242 whole entry, looked up): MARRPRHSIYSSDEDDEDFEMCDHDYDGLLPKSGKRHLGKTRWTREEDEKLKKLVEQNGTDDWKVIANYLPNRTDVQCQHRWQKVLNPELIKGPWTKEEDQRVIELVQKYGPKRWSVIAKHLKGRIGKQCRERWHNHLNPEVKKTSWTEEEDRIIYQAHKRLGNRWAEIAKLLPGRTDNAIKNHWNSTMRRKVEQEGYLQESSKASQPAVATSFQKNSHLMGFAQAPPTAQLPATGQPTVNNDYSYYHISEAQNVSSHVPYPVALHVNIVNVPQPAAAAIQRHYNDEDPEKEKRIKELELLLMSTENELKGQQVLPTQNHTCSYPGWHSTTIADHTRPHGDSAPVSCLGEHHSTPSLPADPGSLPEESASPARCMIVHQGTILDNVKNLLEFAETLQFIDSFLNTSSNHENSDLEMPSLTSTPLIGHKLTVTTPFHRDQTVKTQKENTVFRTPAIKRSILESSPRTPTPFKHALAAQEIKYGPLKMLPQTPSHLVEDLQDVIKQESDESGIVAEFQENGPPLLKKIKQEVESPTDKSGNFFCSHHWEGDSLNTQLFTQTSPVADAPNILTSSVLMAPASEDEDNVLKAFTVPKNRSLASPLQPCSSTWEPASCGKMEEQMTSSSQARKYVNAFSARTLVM
Signal transducer and activator of transcription 3 (Homo sapiens), sequence (P40763 whole entry, looked up): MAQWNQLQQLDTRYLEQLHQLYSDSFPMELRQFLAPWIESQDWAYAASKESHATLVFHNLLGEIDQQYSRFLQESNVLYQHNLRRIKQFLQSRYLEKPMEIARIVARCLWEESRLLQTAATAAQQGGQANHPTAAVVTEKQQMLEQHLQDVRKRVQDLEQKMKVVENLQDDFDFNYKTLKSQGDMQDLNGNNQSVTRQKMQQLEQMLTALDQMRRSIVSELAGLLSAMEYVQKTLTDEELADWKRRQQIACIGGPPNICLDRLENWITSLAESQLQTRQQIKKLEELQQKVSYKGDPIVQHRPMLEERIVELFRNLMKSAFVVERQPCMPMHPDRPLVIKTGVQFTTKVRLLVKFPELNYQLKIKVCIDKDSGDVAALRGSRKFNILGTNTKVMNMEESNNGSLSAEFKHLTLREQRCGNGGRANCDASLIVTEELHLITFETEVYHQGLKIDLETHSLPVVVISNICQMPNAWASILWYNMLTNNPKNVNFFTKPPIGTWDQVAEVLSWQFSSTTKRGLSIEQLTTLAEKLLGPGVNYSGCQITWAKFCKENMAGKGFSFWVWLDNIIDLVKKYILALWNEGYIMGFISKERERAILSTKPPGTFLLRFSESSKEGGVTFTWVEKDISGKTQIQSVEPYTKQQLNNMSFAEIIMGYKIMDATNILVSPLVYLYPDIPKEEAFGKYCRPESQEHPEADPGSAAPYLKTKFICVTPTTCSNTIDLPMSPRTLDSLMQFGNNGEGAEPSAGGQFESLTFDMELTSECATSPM
Heat shock factor protein 1 (Homo sapiens), sequence (Q00613 whole entry, looked up, the tested form may be a part): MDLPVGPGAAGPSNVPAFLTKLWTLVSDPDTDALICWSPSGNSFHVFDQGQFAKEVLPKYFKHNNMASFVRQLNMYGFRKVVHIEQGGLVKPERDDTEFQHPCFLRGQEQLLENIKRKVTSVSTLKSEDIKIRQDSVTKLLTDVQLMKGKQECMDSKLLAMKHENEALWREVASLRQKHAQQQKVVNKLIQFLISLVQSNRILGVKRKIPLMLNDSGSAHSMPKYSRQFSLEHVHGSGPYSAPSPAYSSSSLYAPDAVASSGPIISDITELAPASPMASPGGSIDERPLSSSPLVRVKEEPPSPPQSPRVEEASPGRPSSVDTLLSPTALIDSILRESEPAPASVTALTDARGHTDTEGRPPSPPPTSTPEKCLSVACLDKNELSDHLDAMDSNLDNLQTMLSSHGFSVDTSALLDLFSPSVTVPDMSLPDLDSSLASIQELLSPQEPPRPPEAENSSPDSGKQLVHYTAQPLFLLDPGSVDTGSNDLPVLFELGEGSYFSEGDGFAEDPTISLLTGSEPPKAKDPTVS
Myc proto-oncogene protein (Homo sapiens), sequence (P01106 whole entry, looked up): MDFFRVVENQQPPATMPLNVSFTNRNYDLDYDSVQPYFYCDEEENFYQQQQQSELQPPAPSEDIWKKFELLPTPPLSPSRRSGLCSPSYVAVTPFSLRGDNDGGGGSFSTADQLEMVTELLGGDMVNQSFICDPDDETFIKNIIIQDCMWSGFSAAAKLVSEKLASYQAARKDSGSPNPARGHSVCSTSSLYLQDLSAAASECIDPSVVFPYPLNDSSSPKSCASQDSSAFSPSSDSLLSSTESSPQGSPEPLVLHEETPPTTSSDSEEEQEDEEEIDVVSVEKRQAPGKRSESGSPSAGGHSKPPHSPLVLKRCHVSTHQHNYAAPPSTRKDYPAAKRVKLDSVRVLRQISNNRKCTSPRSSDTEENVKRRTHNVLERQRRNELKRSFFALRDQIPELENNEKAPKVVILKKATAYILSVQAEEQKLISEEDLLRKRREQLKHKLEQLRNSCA
Nuclear respiratory factor 1 (Homo sapiens), sequence (Q16656 whole entry, looked up): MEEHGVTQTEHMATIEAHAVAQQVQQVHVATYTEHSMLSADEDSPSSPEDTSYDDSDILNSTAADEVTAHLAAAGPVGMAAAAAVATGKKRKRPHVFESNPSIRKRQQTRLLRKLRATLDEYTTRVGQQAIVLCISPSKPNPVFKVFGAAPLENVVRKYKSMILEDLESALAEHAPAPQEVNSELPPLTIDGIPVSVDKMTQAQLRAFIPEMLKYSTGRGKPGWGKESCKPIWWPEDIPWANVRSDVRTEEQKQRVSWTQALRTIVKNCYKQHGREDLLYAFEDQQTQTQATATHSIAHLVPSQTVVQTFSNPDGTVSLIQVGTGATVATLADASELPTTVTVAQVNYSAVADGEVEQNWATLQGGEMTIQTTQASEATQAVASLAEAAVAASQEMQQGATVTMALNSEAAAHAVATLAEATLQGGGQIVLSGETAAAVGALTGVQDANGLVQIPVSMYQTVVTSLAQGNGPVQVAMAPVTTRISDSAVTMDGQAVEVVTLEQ
X-box-binding protein 1 (Homo sapiens), sequence (P17861 whole entry, looked up): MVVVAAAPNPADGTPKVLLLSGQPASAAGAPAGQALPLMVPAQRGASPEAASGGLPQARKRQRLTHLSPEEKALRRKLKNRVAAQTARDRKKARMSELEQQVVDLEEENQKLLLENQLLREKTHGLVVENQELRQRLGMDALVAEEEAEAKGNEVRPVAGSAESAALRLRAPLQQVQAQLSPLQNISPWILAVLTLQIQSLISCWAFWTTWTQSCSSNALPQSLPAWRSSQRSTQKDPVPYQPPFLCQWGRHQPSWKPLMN

On to `O=[N+]([O-])c1cc(C(F)(F)F)c(Cl)c([N+](=O)[O-])c1Cl`, for which the AC50 (as a rule, the concentration at which the activity in the assay is half-maximal) was 5.9 µM (active) in experiment [1]; 5.65 µM (active) in experiment [2]; 5.39 µM (active) in experiment [5]; 5.54 µM (active) in [9]; 5.51 µM (active) in [12]; 3.71 µM (active) in experiment [17]. Also, the AC50 in experiment [18] is 1.3 µM (active). Further, the compound was classed as inactive in [3], in experiment [4], in experiment [6], in experiment [7], in [8] and in experiment [10]. Also, the result in [11], in experiment [13], in experiment [14], in experiment [15], in experiment [16] and in [19] was inactive. Further, in experiment [20], the outcome was inactive.

Consider `S=c1[nH]c2ccccc2[nH]1`, for which the compound was classed as inactive in experiment [1], in experiment [2], in [3], in experiment [4], in [5] and in [6]. Also, the result in experiment [7], in [8], in experiment [9], in [10], in experiment [11] and in experiment [13] was inactive. Also, the result in experiment [14], in experiment [15], in experiment [16], in experiment [18], in experiment [19] and in experiment [20] was inactive.

Take `C=Cc1cccc(CCl)c1`: the call in [1], in [4], in experiment [5], in experiment [6], in [7] and in [8] was inactive. Besides, the result in experiment [9], in experiment [10], in experiment [11], in experiment [14], in experiment [15] and in experiment [16] was inactive. Further, the compound was classed as inactive in experiment [17] and in experiment [20]. In addition, the AC50 in experiment [2] is 100 µM (active); in experiment [13], 38.5 µM (active); in [18], 22.4 µM (active); in experiment [19], 46.2 µM (active).

(Values after PubChem BioAssay (EPA / NIEHS).)
